Most compounds without a hit are left out; they make up all but 4.1% or so of the library.
697 NFkB inh – lowers PMA/ionomycin-induced NF-kB signal in 697 B cells. 697 B-cell NF-kB luciferase reporter, 16 h. inhibition, % at 4 µM. 330,000 compounds, 0.33% hits; in the data active means inhibition above about 35%
aSyn UTR inh – MLPCN primary screen, SNCA 5' untranslated region; alpha-synuclein 5'UTR reporter, inhibitor activity; inhibition, % (tested at 7.5 µM); 300,000 compounds, 0.82% hits; AID 1813; in the data active means inhibition above about 60%;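 further: H4 neuroglioblastoma cells stably carrying SNCA 5'UTR luciferase fusion; 0% = DMSO wells and 100% = positive control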
Gli-Sufu antag – Gli-Sufu pathway antagonism | Sufu-KO-LIGHT fibroblasts, Gli luciferase reporter luminescence | inhibition, % at 5 µM | 340,000 compounds, 0.74% hits | AID 588413;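 active means inhibition above about 55%, limit read from the data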;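 further: 0% = DMSO-treated cells and 100% = wells with medium but no cells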
Mdm2 MdmX PPI – disrupts the human Mdm2-MdmX interaction. O15151+Q00987. 330,000 compounds, 3% hits. inhibition, % at 8 µM. SaOS-2 split-luciferase Mdm2/MdmX complementation, luminescence;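 active means inhibition of at least 50% at 8 µM in the primary screen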
Target sequence (O15151 whole entry, looked up): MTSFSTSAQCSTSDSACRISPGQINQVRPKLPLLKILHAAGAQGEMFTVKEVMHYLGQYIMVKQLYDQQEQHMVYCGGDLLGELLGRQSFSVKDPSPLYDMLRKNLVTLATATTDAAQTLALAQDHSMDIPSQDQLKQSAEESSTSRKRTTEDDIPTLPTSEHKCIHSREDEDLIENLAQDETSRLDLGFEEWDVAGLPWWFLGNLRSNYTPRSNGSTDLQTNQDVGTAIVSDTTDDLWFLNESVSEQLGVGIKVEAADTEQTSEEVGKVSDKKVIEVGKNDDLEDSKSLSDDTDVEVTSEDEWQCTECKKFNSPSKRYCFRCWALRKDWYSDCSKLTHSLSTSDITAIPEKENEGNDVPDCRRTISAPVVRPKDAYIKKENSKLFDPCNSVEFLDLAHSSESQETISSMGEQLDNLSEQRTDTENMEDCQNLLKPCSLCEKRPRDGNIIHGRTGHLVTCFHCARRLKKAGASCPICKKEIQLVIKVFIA
Target sequence (Q00987 whole entry, looked up): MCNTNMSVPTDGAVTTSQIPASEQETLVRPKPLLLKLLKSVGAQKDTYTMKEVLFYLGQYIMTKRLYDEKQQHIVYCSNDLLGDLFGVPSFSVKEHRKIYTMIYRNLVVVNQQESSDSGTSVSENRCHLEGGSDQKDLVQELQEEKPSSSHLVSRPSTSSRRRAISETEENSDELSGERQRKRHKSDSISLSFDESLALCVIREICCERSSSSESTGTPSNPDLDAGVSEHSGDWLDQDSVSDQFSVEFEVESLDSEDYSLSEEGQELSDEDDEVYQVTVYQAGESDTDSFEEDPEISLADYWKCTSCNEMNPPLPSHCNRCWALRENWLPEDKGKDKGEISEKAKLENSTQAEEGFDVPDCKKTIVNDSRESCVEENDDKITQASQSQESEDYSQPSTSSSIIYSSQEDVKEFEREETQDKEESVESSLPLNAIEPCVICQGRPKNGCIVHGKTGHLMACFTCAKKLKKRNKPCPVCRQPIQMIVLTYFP
KLF5 inh – inhibitors of KLF5 expression | 290,000 compounds, 0.23% hits | DLD-1 KLF5 promoter-luciferase reporter, luminescence | inhibition, % at 5 µM;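 active means inhibition above a per-plate limit of that plate's mean compound inhibition plus 3 SD, cut at about 60% in these data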;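 further: 0% = DMSO wells and 100% = LY294002 at 200 µM; higher means less KLF5 promoter-driven luciferase light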
Jurkat NFkB inh – inhibitors of the PMA/ionomycin-induced NF-kB reporter in Jurkat cells. 330,000 compounds, 0.53% hits. PMA/ionomycin-induced NF-kB luciferase reporter, luminescence. inhibition, % at 4 µM; in the data active means inhibition above about 50%
Mdm2 MdmX conf – confirmation of human Mdm2/MdmX interaction inhibitors | shares compounds with Mdm2 MdmX PPI | Mdm2-MdmX binding, luminescent assay | inhibition, % at 8 µM | 10,000 compounds, 55% hits | AID 489028; in the data active means inhibition above about 40%
FLuc counter – inhibits full-length luciferase, flagging false Mdm2/MdmX hits; shares compounds with Mdm2 MdmX PPI; 6,200 compounds, 77% hits; AID 504607; SaOS-2 full-length luciferase counterscreen, luminescence; inhibition, % at 8 µM;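 active means mean inhibition at 8 µM reaching about 37%, which flags the compound as non-specific, limit read from the data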;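 further: p53-null SaOS-2 cells with luciferase driven by a doxycycline-inducible promoter; compound on cells about two nights before reading with doxycycline added after day one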
The depositor's hits bear a star.

How did CCCc1nnc2n1N=C(c1ccc(OC)c(OC)c1)CS2 do in these assays?
697 NFkB inh: 8; aSyn UTR inh: 39; Gli-Sufu antag: 9; Mdm2 MdmX PPI: 43; KLF5 inh: -12; Jurkat NFkB inh: 7

How did CNC(C)C#Cc1c(-c2cc(OC)c(OC)c(OC)c2)noc1C (centres undefined) do in these assays?
697 NFkB inh: 8; aSyn UTR inh: -39; Gli-Sufu antag: -22; Mdm2 MdmX PPI: 28; KLF5 inh: 17; Jurkat NFkB inh: -3

Results for COC(=O)N1CCc2c(sc(NC(=O)C3=COCCO3)c2C#N)C1 ?
697 NFkB inh: -53; aSyn UTR inh: -126; Gli-Sufu antag: -5; Mdm2 MdmX PPI: 56*; Jurkat NFkB inh: 43; Mdm2 MdmX conf: 75*; FLuc counter: 66*

Results for O=C(Cc1sc(-c2ccccc2Cl)nc1-c1ccccc1)Nc1ccc(F)cc1 ?
697 NFkB inh: 26; aSyn UTR inh: -27; Gli-Sufu antag: 9; Mdm2 MdmX PPI: 64*; KLF5 inh: -36; Jurkat NFkB inh: -8; Mdm2 MdmX conf: 24

How did CN(C)CCN(C(=O)CCS(=O)(=O)c1ccccc1)c1nc2c(F)cccc2s1 do in these assays?
697 NFkB inh: 11; aSyn UTR inh: -3; Gli-Sufu antag: 39; Mdm2 MdmX PPI: 11; KLF5 inh: -18; Jurkat NFkB inh: 7

What do the screens show for `COc1cc(NC(=O)c2cc3ccccc3cc2O)c(OC)cc1Cl`?
697 NFkB inh: 2; aSyn UTR inh: -12; Gli-Sufu antag: 26; Mdm2 MdmX PPI: 100*; KLF5 inh: -42; Jurkat NFkB inh: 5; Mdm2 MdmX conf: 91*; FLuc counter: 42*

How did CC(C)N1C/C(=C/c2ccsc2)C(=O)/C(=C/c2ccsc2)C1 do in these assays?
697 NFkB inh: -2; aSyn UTR inh: -49; Gli-Sufu antag: 11; Mdm2 MdmX PPI: 92*; KLF5 inh: -8; Jurkat NFkB inh: 2; Mdm2 MdmX conf: 7

Results for CCCCn1c(N)c(N(CC(C)C)C(=O)CSc2nnc(C)n2-c2ccccc2)c(=O)[nH]c1=O ?
Gli-Sufu antag: -2

Results for Cc1cnn(-c2cc(N/N=C/c3ccccc3Cl)ncn2)c1 ?
697 NFkB inh: 19; aSyn UTR inh: -10; Gli-Sufu antag: -22; Mdm2 MdmX PPI: 63*; KLF5 inh: 8; Jurkat NFkB inh: 10; Mdm2 MdmX conf: -2

Results for COc1cccc(C(=O)N2CCC(C(=O)NCc3ccco3)CC2)c1 ?
697 NFkB inh: -19; aSyn UTR inh: -5; Gli-Sufu antag: 48; Mdm2 MdmX PPI: -8; KLF5 inh: -11; Jurkat NFkB inh: -13

How did COc1ccc(C(=O)/C=C/c2ccc(OC)c(Cn3nnc4ccccc43)c2)cc1 do in these assays?
697 NFkB inh: -8; aSyn UTR inh: -25; Gli-Sufu antag: -2; Mdm2 MdmX PPI: 62*; KLF5 inh: -19; Jurkat NFkB inh: 17; Mdm2 MdmX conf: 43*; FLuc counter: 68*

What do the screens show for `CCOc1ccc(OCc2ccc(C(=O)NN)o2)cc1`?
697 NFkB inh: -102; aSyn UTR inh: -40; Gli-Sufu antag: -65; Mdm2 MdmX PPI: -20; KLF5 inh: -59; Jurkat NFkB inh: -20

How did CCOc1ccc(NC(=O)CSc2ccc(-c3ccccn3)nn2)cc1 do in these assays?
697 NFkB inh: -6; aSyn UTR inh: -29; Gli-Sufu antag: -14; Mdm2 MdmX PPI: 24; KLF5 inh: 2; Jurkat NFkB inh: 12

Results for O=C(NNc1nc(N2CCOCC2)nc(N2CCOCC2)n1)Nc1ccc(Cl)cc1 ?
697 NFkB inh: -4; aSyn UTR inh: 14; Mdm2 MdmX PPI: 8; KLF5 inh: 16; Jurkat NFkB inh: 2

Results for COC(=O)c1[nH]c2c(c1C)C(=O)CC(c1ccc(OC)cc1)C2 (centres undefined) ?
697 NFkB inh: -3; aSyn UTR inh: -9; Gli-Sufu antag: 10; Mdm2 MdmX PPI: 16; KLF5 inh: 1; Jurkat NFkB inh: 9

Results for O=C(/C=C/c1ccc(Cl)cc1)c1ccc([N+](=O)[O-])o1 ?
697 NFkB inh: -11; aSyn UTR inh: 48; Gli-Sufu antag: -18; Mdm2 MdmX PPI: 98*; Jurkat NFkB inh: 12; Mdm2 MdmX conf: 100*; FLuc counter: 31

How did C/C(=N\NC(=O)c1ccc(Cl)c(Cl)c1)c1ccc(Br)s1 do in these assays?
697 NFkB inh: -1; aSyn UTR inh: 91*; Gli-Sufu antag: 10; Mdm2 MdmX PPI: 68*; KLF5 inh: 21; Jurkat NFkB inh: 4; Mdm2 MdmX conf: 55*; FLuc counter: 47*

What do the screens show for `C=C1[C@@H](O)[C@@H]2O[C@]3(CC[C@H](/C=C/[C@@H](C)[C@@H]4CC(C)=CC5(O[C@H](C[C@@](C)(O)C(=O)OC)CC[C@H]5O)O4)O3)CC[C@H]2O[C@@H]1[C@@H](O)C[C@H](C)[C@H]1OC2(CCCCO2)CC[C@H]1C` (some centres undefined)?
697 NFkB inh: -13; Gli-Sufu antag: 90*; Mdm2 MdmX PPI: 100*; Jurkat NFkB inh: -5; Mdm2 MdmX conf: 100*; FLuc counter: 1

Results for O=C(c1cccs1)N1CCc2c([nH]c3ccccc23)C1c1ccc(Cl)cc1 (centres undefined) ?
697 NFkB inh: -127; aSyn UTR inh: 38; Gli-Sufu antag: 4; Mdm2 MdmX PPI: 73*; KLF5 inh: -11; Jurkat NFkB inh: 10; Mdm2 MdmX conf: 58*; FLuc counter: 97*

Results for CN1C(=O)C(O)(CC(=O)/C=C\c2ccc3c(c2)OCO3)c2ccccc21 (centres undefined) ?
697 NFkB inh: -9; aSyn UTR inh: -38; Gli-Sufu antag: 5; Mdm2 MdmX PPI: 55*; KLF5 inh: -7; Jurkat NFkB inh: 11; Mdm2 MdmX conf: -2

Results for CCC(=O)OCCNc1cc(Sc2nc3ccccc3s2)c2nonc2c1[N+](=O)[O-] ?
697 NFkB inh: 10; aSyn UTR inh: -2; Gli-Sufu antag: 3; Mdm2 MdmX PPI: 40; KLF5 inh: -3; Jurkat NFkB inh: -10

Results for CC(=O)Nc1nonc1-c1nc2ccccc2n1Cc1nnc(C)o1 ?
697 NFkB inh: 2; aSyn UTR inh: -19; Gli-Sufu antag: 4; Mdm2 MdmX PPI: 19; KLF5 inh: -29; Jurkat NFkB inh: -11
